The results in this text go back to PubChem BioAssay (NCI).

The panel holds about 83,000 compounds, 20% with a hit somewhere; the sample as a whole holds those more often.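 Negative percent growth values reflect cell death: -40 means 40% of the cells present at the start died, and -100 means all died.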 Unmarked numbers belong to inactive results. The source made the active and inactive calls. The calls were made as follows: active = growth percent below 10; inactive = the rest.

Test in all cases: NCI-60 one-dose screen, 48 h (100 = growth as untreated, 0 = no growth, -100 = all killed)
One experiment concerns SR leukemia. The conditions noted are these: 10 µM unless noted.
Another experiment relates to RPMI-8226 leukemia. The conditions noted are these: 10 µM unless noted.
The test system of a further experiment is OVCAR-8 ovarian. The conditions noted are these: 10 µM unless noted.
A further experiment has as its system OVCAR-5 ovarian. The conditions noted are these: 10 µM unless noted.
The subject of another experiment is OVCAR-4 ovarian. The note with it: 10 µM unless noted.
The next experiment has as its system SK-OV-3 ovarian. The conditions noted are these: 10 µM unless noted.
The subject of another experiment is IGROV1 ovarian. The note with it: 10 µM unless noted.
In a further experiment the test system is OVCAR-3 ovarian. The conditions noted are these: 10 µM unless noted.
The subject of another experiment is HS 578T breast. The note with it: 10 µM.
A further experiment relates to NCI/ADR-RES ovarian. The note with it: 10 µM unless noted.

`CC(C)(C)c1ccc(Cn2cc(CSc3nc4ccccc4s3)nn2)cc1`: the growth in the experiment on SR leukemia is 98.7%; with RPMI-8226 leukemia, 97.2%; with OVCAR-8 ovarian it was 92%; in the experiment on OVCAR-5 ovarian it was 94.4%; in the experiment with OVCAR-4 ovarian it was 97.5%; in the experiment on SK-OV-3 ovarian, 96.6%. Also, the growth in the experiment with IGROV1 ovarian is 90.7%; in the experiment with OVCAR-3 ovarian, 107%; with HS 578T breast, 93.7%; with NCI/ADR-RES ovarian, 92.8%.
Take `COc1ccc(OC)c(NC2=C(SCCc3ccccc3)C(=O)c3ccccc3C2=O)c1`: the growth in the experiment on SR leukemia is 70.7%; in the experiment on RPMI-8226 leukemia, 74%; with OVCAR-8 ovarian it was 94.5%; in the experiment on OVCAR-5 ovarian, 99.3%; in the experiment on OVCAR-4 ovarian it was 58.4%; with SK-OV-3 ovarian it was 88.5%. Further, the growth with IGROV1 ovarian is 75.7%; in the experiment with OVCAR-3 ovarian, 83.4%; with HS 578T breast, 70.8%; with NCI/ADR-RES ovarian it was 76.5%.
In the case of `COc1cc2c(c(OC)c1)C1c3ccccc3NC(=O)N1CC2` (stereo not given), the growth in the experiment on SR leukemia was 13.2%; with RPMI-8226 leukemia, 16.4%; in the experiment with OVCAR-8 ovarian it was 44.3%; in the experiment with OVCAR-5 ovarian, 48.6%; in the experiment on OVCAR-4 ovarian it was 50.4%; in the experiment on SK-OV-3 ovarian, 52.8%. The growth in the experiment on IGROV1 ovarian was 60.2%; with OVCAR-3 ovarian, -6.26% (active); with HS 578T breast, 16.4%; with NCI/ADR-RES ovarian, 1.85% (active).
With `CC(C)(C)CC(C)(C)Nc1c(-c2c(O)c3ccccc3oc2=O)nc2c(Cl)cc(C(F)(F)F)cn12`, the growth in the experiment on SR leukemia is 104%; with RPMI-8226 leukemia, 99.2%; in the experiment with OVCAR-8 ovarian, 102%; with OVCAR-5 ovarian, 109%; with OVCAR-4 ovarian it was 100%; with SK-OV-3 ovarian, 93%. Moreover, the growth is 90.4% in the experiment on IGROV1 ovarian, 112% in the experiment on OVCAR-3 ovarian, 103% in the experiment with HS 578T breast and 108% in the experiment on NCI/ADR-RES ovarian.
Consider `N#Cc1cc2[nH]c3ccc(OC(F)(F)F)cc3c2oc1=O`, for which the growth in the experiment with SR leukemia is 26.2%; with RPMI-8226 leukemia, 89.1%; with OVCAR-8 ovarian, 86.8%; in the experiment on OVCAR-5 ovarian, 118%; in the experiment on OVCAR-4 ovarian it was 73.7%; in the experiment with SK-OV-3 ovarian, 62.5%. In addition, the growth is 78.9% with IGROV1 ovarian, 67.1% with OVCAR-3 ovarian, 86.2% with HS 578T breast and 70.9% with NCI/ADR-RES ovarian.
On to `COc1ccc(Cc2cc(-c3ccccc3C)n[nH]c2=O)cc1`, for which the growth with SR leukemia was 103%; with RPMI-8226 leukemia it was 39.9%; with OVCAR-8 ovarian, 99.9%; in the experiment on OVCAR-5 ovarian, 101%; in the experiment on OVCAR-4 ovarian it was 92.5%; in the experiment with SK-OV-3 ovarian it was 102%. For the same compound, the growth in the experiment with IGROV1 ovarian was 53.7%; in the experiment with OVCAR-3 ovarian it was 96.4%; in the experiment on HS 578T breast, 90.9%; in the experiment on NCI/ADR-RES ovarian it was 105%.
For the compound `Nc1c(C(=O)c2ccccc2)sc2nc(-c3cccs3)cc(-c3cccs3)c12`, the growth with SR leukemia is 24.4%; with RPMI-8226 leukemia it was 57.7%; in the experiment on OVCAR-8 ovarian, 54.8%; in the experiment with OVCAR-5 ovarian, 84.5%; in the experiment on OVCAR-4 ovarian it was 62.6%; in the experiment on SK-OV-3 ovarian, 46%. Further, the growth was 66.3% in the experiment on IGROV1 ovarian, 11.9% in the experiment with OVCAR-3 ovarian, 53.4% in the experiment with HS 578T breast and 24.4% in the experiment with NCI/ADR-RES ovarian.
Consider `COc1ccc2c(CCCCC(c3ccccc3)c3ccccc3)c3[n+](cc2c1OC)CCc1cc2c(cc1-3)OCO2`, for which the growth was -35.8% (active) in the experiment with SR leukemia; -33% (active) in the experiment on RPMI-8226 leukemia; -54.8% (active) in the experiment with OVCAR-8 ovarian; -13.4% (active) with OVCAR-5 ovarian; -80.2% (active) with OVCAR-4 ovarian; -9.34% (active) in the experiment with SK-OV-3 ovarian. Moreover, the growth in the experiment with IGROV1 ovarian is -52.1% (active); in the experiment with OVCAR-3 ovarian it was -89.6% (active); in the experiment on HS 578T breast, -20.1% (active); in the experiment on NCI/ADR-RES ovarian, 68.5%.
Consider `O=C1CC(c2ccc3c(c2)OCO3)c2ncn(-c3ccc(Cl)cc3)c2N1` (stereo not given), for which the growth in the experiment with SR leukemia is 24.4%; with RPMI-8226 leukemia, 38.7%; in the experiment on OVCAR-8 ovarian, 29.7%; with OVCAR-5 ovarian it was 71.2%; in the experiment on OVCAR-4 ovarian, 59.3%; in the experiment on SK-OV-3 ovarian it was 37.4%. Further, the growth in the experiment with IGROV1 ovarian is 60.5%; in the experiment on OVCAR-3 ovarian, 7.91% (active); in the experiment on HS 578T breast, 47.5%; in the experiment with NCI/ADR-RES ovarian, 14%.
Consider `O=C(Cn1cncn1)Nc1ccc(-c2nc3ccccc3s2)cc1`, for which the growth in the experiment with SR leukemia is 83.8%; in the experiment with RPMI-8226 leukemia, 83.3%; in the experiment on OVCAR-8 ovarian it was 94.6%; in the experiment on OVCAR-5 ovarian, 115%; in the experiment on OVCAR-4 ovarian, 80.6%; with SK-OV-3 ovarian, 99.9%. The growth in the experiment with IGROV1 ovarian was 92.4%; in the experiment with OVCAR-3 ovarian, 91%; with HS 578T breast, 103%; in the experiment with NCI/ADR-RES ovarian, 102%.
`N#CC1(C#N)C(c2cccs2)NC(c2cccs2)C1(C#N)C#N` (stereo not given): the growth in the experiment with SR leukemia is 110%; in the experiment on RPMI-8226 leukemia, 107%; with OVCAR-8 ovarian, 101%; in the experiment with OVCAR-5 ovarian, 109%; in the experiment on OVCAR-4 ovarian it was 92.7%; with SK-OV-3 ovarian, 99.1%. Also, the growth is 101% in the experiment with IGROV1 ovarian, 98.1% in the experiment with OVCAR-3 ovarian, 104% in the experiment with HS 578T breast and 97.6% in the experiment with NCI/ADR-RES ovarian.
Regarding `COc1ccc2c(CCc3ccc(Cl)cc3)c3[n+](cc2c1OC)CCc1cc2c(cc1-3)OCO2`, the growth with SR leukemia was 33.8%; in the experiment with RPMI-8226 leukemia, 20.7%; with OVCAR-8 ovarian, 51%; in the experiment on OVCAR-5 ovarian, 86.2%; in the experiment with OVCAR-4 ovarian, 24.4%; with SK-OV-3 ovarian it was 75.2%. Further, the growth in the experiment on IGROV1 ovarian was 40.8%; with OVCAR-3 ovarian it was 44.2%; in the experiment on HS 578T breast, 79.6%; with NCI/ADR-RES ovarian it was 101%.
As for `Nc1c2c(c(O)c3c1=C(CO)C=N3)=NCCS2=O` (stereo not given), the growth was 3.82% (active) in the experiment with SR leukemia; 20.7% in the experiment on RPMI-8226 leukemia; -18.8% (active) in the experiment on OVCAR-8 ovarian; -61.6% (active) with OVCAR-5 ovarian; -96.7% (active) with OVCAR-4 ovarian; 77% in the experiment with SK-OV-3 ovarian. The growth is -15.2% (active) in the experiment with IGROV1 ovarian, -51.5% (active) in the experiment with OVCAR-3 ovarian, 1.72% (active) with HS 578T breast and 0.866% (active) in the experiment with NCI/ADR-RES ovarian.
